Values joined by “and” are separate entries in the source; they are usually repeats but may differ in a detail not shown here. Equal values may be shown once. Inconclusive results are not listed. A call without a number means that no potency is given here. Active and inactive are the calls of the source. The call rests on the fitted dose curve; in most records, active means well fitted cell-killing curve with a large enough effect in the repeat runs; inconclusive means weak or mixed curves; inactive means no such curve, though single readings can be large or run the other way.
Potency means the concentration at half of the fitted maximal effect.

The test is described as follows: qHTS assay for identifying genotoxic compounds that show differential cytotoxicity against isogenic chicken DT40 cell lines with known DNA damage response pathways - Rad54/Ku70 mutant cell line (AID 743015). Further: nearly all actives have a fitted effect of over 60% in size. The following applies: DT40 Rad54/Ku70 mutant viability, CellTiter-Glo, 40 h; series mostly up to 66.8 µM. The source says:
National Center for Advancing Translational Sciences [NCATS]
NIH Chemical Genomics Center [NCGC]
U.S. Environmental Protection Agency [EPA]
National Institutes of Environmental Health Sciences [NIEHS]
National Toxicology Program [NTP]
U.S. Food and Drug Administration [FDA]
DNA repair pathways play a critical role in cellular homeostasis by repairing DNA damage induced by endogenous processes and xenobiotics. Isogenic chicken DT40 cell lines deficient in different DNA repair pathways can be used to identify genotoxic compounds and aid in characterizing the nature of the DNA damage induced. Two DNA repair-deficient cell lines with disrupted genes, Rad54/Ku70 or Rev3, were used to screen the Tox21 10K compound library. Possible genotoxicity was based on the presence of a significant increase in cytotoxicity in one or more of the DNA repair-deficient cell lines compared to that observed in the parental DNA repair-proficient cell line. CellTiter Glo viability assay (Promega, Madison, WI) was used to measure cell viability in these cells after compound treatment. This assay includes the data from the Rad54/Ku70 mutant cell line.
Tox21 Assay Protocol Summary:
300 DT40 mutant cells in 5 uL/well were dispensed into white, solid-bottom 1536-well plates using a Multidrop Combi (ThermoFisher Scientific, Waltham, MA) dispenser. After the assay plates were incubated at 37 C/5% CO2 for approximately 0.5 hour, 23 nL of compounds dissolved in DMSO, positive controls or DMSO only was transferred into the assay plate by a pintool work station (Kalypsys, San Diego, CA). The assay plates were incubated at 37 C/5% CO2 for 40 hours. After 5 uL per well of CellTiter-Glo reagent was added into each well of the assay plates, the plates were incubated for 30 min at room temperature and the luminescence intensity of the plates was measured using a ViewLux (PerkinElmer, Shelton, CT) plate reader.
For the molecule `OCCOCCOCCO`, the Potency entry is “inactive”. Under `CC1=CCC2CC1C2(C)C` (stereo not given) stands “inactive”. In the case of `CC(=O)Nc1cccc(O)c1` it was “inactive”. In the case of `O=C(O)CCCCCCCCCCC(=O)O` it was “inactive”.

Regarding `CCN(CC)c1ccc(C(=O)c2ccccc2C(=O)O)c(O)c1`, the Potency result is “inactive”. In the case of `CN(C)CCCN` it was “inactive”.

As to `COc1ccc(Nc2ccccc2)c(C)c1`, the Potency entry is “inactive”. Under `CC1CCC(C(C)C)C(O)C1` (stereo not given) stands “inactive”. Under `CC(c1cc2ccccc2s1)N(O)C(N)=O` (stereo not given) stands “inactive”; under `O=P(OC(CCl)CCl)(OC(CCl)CCl)OC(CCl)CCl`, 54.2 µM (active) and 61.1 µM (active); under `c1ccc2scnc2c1`, “inactive”.

As to `O=[N+]([O-])c1ccc(/C=C/c2ccc([N+](=O)[O-])cc2S(=O)(=O)O)c(S(=O)(=O)O)c1`, the Potency entry is “inactive”. In the case of `CC(C)c1ccc(S(=O)(=O)O)cc1` it was “inactive”; in that of `CCc1cccc(C)c1N`, “inactive”; in that of `CCCCCCCCCCCCOCCO`, “inactive”. In the case of `CCCC(C)=O` it was “inactive”; in that of `CCCCCC/C(C=O)=C\c1ccccc1`, “inactive”; in that of `CC(=O)c1ccccc1`, “inactive”. In the case of `Cc1ccc(S(N)(=O)=O)cc1`, the Potency result is “inactive”. In the case of `O=C(O)CC(C(=O)O)C(CC(=O)O)C(=O)O` (stereo not given) it was “inactive”; in that of `CCc1ccc(CCOc2ccc(CC3SC(=O)NC3=O)cc2)nc1` (stereo not given), 11.9 µM (active) and 61.1 µM (active). Under `O=C1CCC(N2C(=O)c3ccccc3C2=O)C(=O)N1` (stereo not given) stands “inactive”; under `O=C(O)c1ccc(C(=O)O)cc1`, “inactive”. In the case of `COS(C)(=O)=O` it was “inactive”; in that of `CCCSc1ccc2nc(NC(=O)OC)[nH]c2c1`, 452 nM (active) and 1.09 µM (active).

For `CC1CCC2CC1C2(C)C` (stereo not given), the Potency result is “inactive”.

On to `Fc1ccc(Br)cc1`, for which the Potency result is “inactive”. In the case of `O=C(Oc1ccccc1)c1ccccc1` it was “inactive”; in that of `FC(F)(F)c1ccc(Cl)c(Cl)c1`, “inactive”; in that of `Cc1ccc2oc(=O)ccc2c1`, “inactive”. In the case of `COCCCOc1ccnc(CS(=O)c2nc3ccccc3[nH]2)c1C` (stereo not given), the Potency was 13.3 µM (active) and 19.3 µM (active). Under `Cc1occc(=O)c1O` stands “inactive”; under `OC[C@H]1O[C@@](CO)(O[C@H]2O[C@H](CO)[C@@H](O)[C@H](O)[C@H]2O)[C@@H](O)[C@@H]1O`, “inactive”. For the molecule `CCN(CC)CCCC(C)Nc1ccnc2cc(Cl)ccc12` (stereo not given), the Potency was 18.8 µM (active). In the case of `c1ccc2c(c1)ccc1ccccc12` it was 30.6 µM (active); in that of `O=C(O)c1ccccc1C(c1ccc(O)cc1)c1ccc(O)cc1`, “inactive”; in that of `C[C@H]1C[C@@H]2[C@H]([C@@H](O)C[C@@]3(C)[C@H]2CC[C@]3(O)C(=O)CO)[C@@]2(C)C=CC(=O)C=C12`, “inactive”. In the case of `C=CCOC(=O)c1ccccc1C(=O)OCC=C`, the Potency result is “inactive”. `c1c[nH]cn1`: the Potency result is “inactive”. Under `Nc1cc([N+](=O)[O-])ccc1O` stands “inactive”.
